Reference: PubChem BioAssay (NCATS)
Inconclusive results are not listed. Values without a mark were called inactive. Calls of active or inactive are those of the source. The call rests on the fitted dose curve; in most records, active means well fitted inhibition curve with a large enough effect; inconclusive means small, poorly fitted or top-dose-only effect; inactive means no such curve, though single readings can be large or run the other way.

experiment: BET inhibitor-based combinations targeting novel dependencies in MECOM-rearranged (r) AML: UCSD-AML1 cell line (AID 2202235); conditions: UCSD-AML1 AML cells viability, CellTiter-Glo, 48 h; series mostly up to 46 µM; viability (% of control): at the top concentration; further: nearly all actives have a fitted effect of over 40% in size;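 on viability (% of control): plate controls were DMSO vehicle wells for no effect and blank wells for full effect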
From the text: Ecotropic viral insertion site 1 (EVI1) is located on chromosome 3q26.2 as part of the MECOM (MDS and EVI1 complex) locus. Under normal hematopoiesis, EVI1 is a regulator of hematopoietic stem cell maintenance and self-renewal and EVI1 levels decrease as the cells differentiate. In approximately 5-10% of de novo acute myeloid leukemia (AML) EVI1 is aberrantly expressed, including Chromosomal inv(3)(q21;q26.2) or t(3;3)(q21;q26.2) alterations (MECOM-r) that account for about 50% of AML with EVI1 overexpression 31. AMLs with high levels of EVI1 have a poor prognosis and an overall survival time averaging between 10-14 months. EVI1 overexpression confers resistance in leukemia cells, highlighting the need to develop new targeted therapies for EVI1 overexpressing AMLs. Here, we performed an unbiased chemical drug screening by evaluating the single agent activity of a collection of 2,480 oncology-focused, approved and investigational drugs (NCATS Mechanism Interrogation Plates, MIPE v5.0) against a panel of seven AML cell lines. These included four MECOM-r cell-lines (AML-191, AML-194, UCSD-AML1 and HNT-34) and three non-MECOM-r AMLs (MV4-11, OCI-AML3 and SET-2). Exploiting the mechanistic redundancy built in the library, we identified target-level sensitivities in MECOM-r AML cells and relative activity as compared to other AML subtypes.
A collection of 2480 mechanistically annotated dugs (MIPE v5.0) was used to screen four 3q26.2 rearranged AML cell lines and three non-3q26.2 rearranged AML cell lines. This library purposely exploits redundancy by including multiple inhibitors of key onco-targets, while simultaneously encompassing mechanistic diversity, targeting more than 800 distinct mechanisms of action. Briefly, cells were seeded in 5 uL of growth media using a Multidrop Combi dispenser into 1536 well white polystyrene tissue culture treated plates (Corning) at a density of 500cells/well. For each cell-line, for each of the 2480 drugs in MIPE v5.0 library, an 11-point dose curve was generated via a 1536 pin-tool. Plates were incubated for 48 hr at standard incubator conditions, covered by a stainless steel gasketed lid to prevent evaporation. Cell viability was determined by luminescence based, Cell Titer Glo assay (Promega). In detail, 3 uL of Cell Titer Glo were added to each well and plates were incubated at room temperature for 15 min with a stainless-steel lid in place. Luminescence readings were taken using a Viewlux (PerkinElmer) with a 2 s exposure time per plate. Compound dose-response curves were normalized to DMSO and empty well controls on each plate. Quantitative drug activity data from dose-response curves was determined utilizing area Under the Curve (AUC) and Z-transformed AUC (Z-AUC, a mean-centering transformation applied to each individual cell-line screened).
Potency means the concentration at half of the fitted maximal effect.

SMILES	Potency	viability (% of control) [%]
CN(C)C/C=C/C(=O)Nc1cccc(C(=O)Nc2cccc(Nc3ncc(Cl)c(-c4c[nH]c5ccccc45)n3)c2)c1	0.209 µM (active)	–
CC(C)N(CCCNC(=O)Nc1ccc(C(C)(C)C)cc1)C[C@H]1O[C@@H](n2ccc3c(N)ncnc32)[C@H](O)[C@@H]1O	–	87.6
CN(C)C1CCN(C(=O)c2ccc(NC(=O)Nc3ccc(-c4nc(N5CCOCC5)nc(N5CCOCC5)n4)cc3)cc2)CC1	0.263 µM (active)	–
COc1cc2c(Nc3ccc(NC(=O)c4ccccc4)cc3)ncnc2cc1OCCCN1CCOCC1	–	122
CC(=O)Oc1cc2c(s1)CCN(C(C(=O)C1CC1)c1ccccc1F)C2 (stereo not given)	–	104
COCCNCc1ccc(-c2cc3nccc(Oc4ccc(NC(=O)C5(C(=O)Nc6ccc(F)cc6)CC5)cc4F)c3s2)nc1	8.33 µM (active)	–
N#CC1(c2ccc(NC(=O)c3cccnc3NCc3ccncc3)cc2)CCCC1	–	90.7
O=C1N(c2ccccc2)c2ccccc2C1(Cc1ccncc1)Cc1ccncc1	–	111
Cc1[nH]c(=O)c(C#N)cc1-c1ccc2nccn2c1	–	108
Cc1ccc(C(=O)c2cc(O)c(O)c([N+](=O)[O-])c2)cc1	–	103
Nc1cccc2c1C(=O)N(C1CCC(=O)NC1=O)C2=O (stereo not given)	–	120
CC(=O)c1cnc2ccc(-c3cc(Cl)c(O)c(Cl)c3)nc2c1NC1CCC(CN(C)C)CC1 (stereo not given)	0.027 µM (active)	–
CC(C)c1ccc2oc3nc(N)c(C(=O)O)cc3c(=O)c2c1	–	95.3
O=P(O)(O)C(O)(Cc1cccnc1)P(=O)(O)O	–	118
C[C@H]1C[C@@H]2[C@H]([C@@H](O)C[C@@]3(C)[C@H]2CC[C@]3(O)C(=O)CO)[C@@]2(C)C=CC(=O)C=C12	–	110
Nc1ccn([C@@H]2CS[C@H](CO)O2)c(=O)n1	–	108
CC(=O)N1CCN(CCOc2ccc(C3CCN(C4=Nn5c(nnc5C(F)(F)F)CC4)CC3)cc2)CC1	–	116
NC[C@H](O)c1ccc(O)c(O)c1	–	96.2
C=CC(=O)Nc1cccc(Oc2nc(Nc3ccc(N4CCN(C)CC4)cc3)ncc2Cl)c1	4.17 µM (active)	–
O=C(O)c1c(Cl)c(Cl)c(Cl)c(Cl)c1-c1c2cc(I)c(=O)c(I)c-2oc2c(I)c(O)c(I)cc12	5.9 µM (active)	–

SMILES	Potency	viability (% of control) [%]
NC(=O)c1ccc(-c2nc(-c3ccc4c(c3)OCO4)c(-c3ccccn3)[nH]2)cc1	–	102
OC1CCC(Nc2ncc3nc(Nc4c(F)cc(F)cc4F)n([C@@H]4CCOC4)c3n2)CC1 (stereo not given in full)	–	88.6
NC(=O)c1cnc(N[C@@H]2CCCC[C@@H]2N)nc1Nc1cccc(-n2nccn2)c1	8.33 µM (active)	–
CCCc1cc(C(N)=S)ccn1	–	115
CS(=O)(=O)N(Cc1ccco1)CC(O)Cn1c2ccccc2c2ccccc21 (stereo not given)	–	111
Cc1ccccc1C(=O)Nc1ccc(C(=O)N2CCCC(O)c3cc(Cl)ccc32)c(C)c1 (stereo not given)	–	106
CC(C)(C)C(=O)CN1C(=O)[C@H](NC(=O)Nc2cccc(C(=O)O)c2)CN(C2CCCCC2)c2ccccc21	–	105
COc1cc2ncnc(Nc3cccc(Br)c3)c2cc1OC	20.9 µM (active)	–
Cc1cccc(N(C)C(=S)Oc2ccc3ccccc3c2)c1	–	112
O=C(NCCCCN1CCOCC1)c1cc2ccccc2o1	–	113
NC(=O)C1CCCc2c1[nH]c1ccc(Cl)cc21 (stereo not given)	–	105
O=[N+]([O-])c1cn2c(n1)OC[C@@H](OCc1ccc(OC(F)(F)F)cc1)C2	–	107
O=NN(CCCl)C(=O)NCCCl	–	109
O=C(CCCCCCNC(=O)c1cnc(N(c2ccccc2)c2ccccc2)nc1)NO	7.42 µM (active)	–
NC(=O)N1CCC(CC(=O)N2CCC([C@H]3c4ncc(Br)cc4CCc4cc(Cl)cc(Br)c43)CC2)CC1	3.72 µM (active)	–
C[C@@H]1C(=O)O[C@H]2CC34[C@H]5C[C@@H](C(C)(C)C)C36[C@H](OC(=O)[C@@H]6O)O[C@@]4(C(=O)O5)[C@]21O (stereo not given in full)	–	33.4
CC(=O)O[C@H]1C[C@@H]2CC[C@H]3[C@H]4C[C@H]([N+]5(C)CCCCC5)[C@@H](OC(C)=O)[C@@]4(C)CC[C@@H]3[C@@]2(C)C[C@H]1[N+]1(C)CCCCC1	–	99.4
C[C@]12CC[C@@H]3c4ccc(O)cc4CC[C@H]3[C@H]1[C@@H](O)[C@@H](O)[C@H]2O	–	104
COc1ccc(C2CNC(=O)C2)cc1OC1CCCC1 (stereo not given)	–	115
COc1cc2ncnc(-n3nc(-c4ccccn4)nc3N)c2cc1OC	4.68 µM (active)	–
